Growth data for 14 compounds are collected here from PubChem BioAssay (NCI).

Some test systems named below: SK-MEL-2 melanoma; EKVX NSCLC; SN12C renal; UO-31 renal; TK-10 renal; ACHN renal; A498 renal; CCRF-CEM leukemia; MOLT-4 leukemia.
Test in all cases: NCI-60 one-dose screen, 48 h (100 = growth as untreated, 0 = no growth, -100 = all killed)
Settings in all cases: 10 µM unless noted

The panel holds about 83,000 compounds, 20% with a hit somewhere; the sample as a whole holds those more often.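 Cell lines were cultured in 96-well plates, exposed to a single compound concentration, and assessed for percent growth 48 hours later.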 Values without a mark were called inactive. Active and inactive are the calls of the source. Rule for the calls: active = growth percent below 10; inactive = the rest.

As for `COc1ccc2c(c1)c(-c1nc(-c3c[nH]c4ncccc34)cs1)cn2CCCN1CCCCC1`, the growth in the assay on SK-MEL-2 melanoma was 73.6%; in the assay on EKVX NSCLC, 51.2%; with SN12C renal, 58%; in the assay with UO-31 renal, 36.5%; with TK-10 renal, 77.5%; with ACHN renal it was 22.3%. Besides, the growth is 66.1% with A498 renal, -0.15% (active) in the assay on CCRF-CEM leukemia and -18.9% (active) in the assay with MOLT-4 leukemia.
Take `COc1cc(/C=N/Nc2ncnc3c2c(C)nn3-c2ccc(F)cc2)ccc1O`: the growth is 89.9% with SK-MEL-2 melanoma; 87.6% in the assay on EKVX NSCLC; 85.1% in the assay on SN12C renal; 64.4% in the assay on UO-31 renal; 88.7% in the assay on TK-10 renal; 92.7% with ACHN renal. Besides, the growth is 103% with A498 renal, 62% in the assay on CCRF-CEM leukemia and 61.7% with MOLT-4 leukemia.
Regarding `C[C@@H](C(=O)O)c1ccc2c3cc(Cl)ccc3n(Cc3cc(=O)oc4ccc(Cl)cc34)c2c1`, the growth in the assay on SK-MEL-2 melanoma is 101%; with EKVX NSCLC, 97%; in the assay on SN12C renal, 98.8%; in the assay with UO-31 renal, 76.3%; in the assay with TK-10 renal, 116%; in the assay on ACHN renal it was 99.8%. For the same compound, the figures for the growth with A498 renal, with CCRF-CEM leukemia and with MOLT-4 leukemia were 102%, 105% and 101%, respectively.
For the compound `COc1ccc2[nH]c(-c3ccc(Cl)cc3)cc(=O)c2c1`, the growth in the assay on SK-MEL-2 melanoma is 96.3%; with EKVX NSCLC, 95.2%; in the assay on SN12C renal it was 93.6%; in the assay on UO-31 renal, 94.4%; with TK-10 renal, 93.4%; in the assay on ACHN renal, 103%. The growth in the assay on A498 renal was 93.2%; in the assay with CCRF-CEM leukemia, 36.3%; in the assay with MOLT-4 leukemia it was 99.2%.
Regarding `Cc1cc(N(CCCNc2ccnc3cc(Cl)ccc23)Cc2ccco2)nc(N2CCOCC2)n1`, the growth is 93.2% in the assay on SK-MEL-2 melanoma; 67.6% with EKVX NSCLC; 67.4% in the assay with SN12C renal; 46.8% with UO-31 renal; 110% in the assay on TK-10 renal; 95.3% with ACHN renal. Further, the growth is 59.1% in the assay with A498 renal, 69.2% with CCRF-CEM leukemia and 63.7% with MOLT-4 leukemia.
As to `NCCn1cc(-c2nc(-c3c[nH]c4ncccc34)cs2)c2cc(F)ccc21`, the growth in the assay with SK-MEL-2 melanoma is 94.7%; with EKVX NSCLC it was 48.6%; in the assay with SN12C renal it was 79%; in the assay on UO-31 renal it was 53.3%; in the assay on TK-10 renal it was 142%; in the assay with ACHN renal, 76.4%. Also, the figures for the growth with A498 renal, in the assay on CCRF-CEM leukemia and in the assay with MOLT-4 leukemia were 91.4%, 49% and 57%, respectively.
For `CCCCC[C@H]1CC=C2C(=O)C(Cl)=C[C@@H]2CC=CCCCC(=O)O[C@@H](CCCCC)CC=C2C(=O)C(Cl)=C[C@@H]2CC=CCCCC(=O)O[C@@H](CCCCC)CC=C2C(=O)C(Cl)=C[C@@H]2CC=CCCCC(=O)O1`, the growth in the assay with SK-MEL-2 melanoma was 91.4% [8 µM]; with EKVX NSCLC, 96.6% [8 µM]; in the assay on SN12C renal, 43.1% [8 µM]; in the assay with UO-31 renal, 76.3% [8 µM]; with TK-10 renal it was 151% [8 µM]; in the assay on ACHN renal it was 69.6% [8 µM]. The growth in the assay on A498 renal is 106% [8 µM]; in the assay on CCRF-CEM leukemia, 7.3% [8 µM] (active); in the assay with MOLT-4 leukemia, 10.4% [8 µM].
In the case of `Cn1cc(-c2csc(-c3cn(CCCN4CCCCC4)c4ccccc34)n2)c2cccnc21`, the growth in the assay on SK-MEL-2 melanoma is 101%; with EKVX NSCLC it was 70.8%; in the assay with SN12C renal it was -70.9% (active); with UO-31 renal, -90.2% (active); with TK-10 renal it was -84.3% (active); in the assay with ACHN renal, -97.4% (active). Moreover, the figures for the growth with A498 renal, in the assay on CCRF-CEM leukemia and in the assay on MOLT-4 leukemia were 82.6%, -27.9% (active) and -50.5% (active), respectively.
Regarding `CCCCC[C@H]1C/C=C2/C(=O)C(Cl)=C[C@@H]2C/C=C\CCCC(=O)O1`, the growth in the assay with SK-MEL-2 melanoma is -45.4% (active); with EKVX NSCLC, -69% (active); in the assay on SN12C renal, -26.9% (active); in the assay on UO-31 renal it was -100% (active); in the assay on TK-10 renal it was -56.7% (active); in the assay with ACHN renal, -84.4% (active). The values for the growth in the assay with A498 renal, with CCRF-CEM leukemia and with MOLT-4 leukemia were -76.2% (active), 0.514% (active) and -2.82% (active), respectively.
With `Cn1cc(-c2csc(-c3cn(CCN)c4ccccc34)n2)c2cccnc21`, the growth in the assay on SK-MEL-2 melanoma is 61%; with EKVX NSCLC, 50.4%; in the assay on SN12C renal it was 54.1%; with UO-31 renal, 33.2%; in the assay on TK-10 renal, 92.9%; with ACHN renal, 56.6%. Besides, the growth with A498 renal was 74.9%; in the assay with CCRF-CEM leukemia it was 8.25% (active); with MOLT-4 leukemia, 10.1%.
Take `Cc1ccc2oc(=O)cc(-c3sc(N4CCCCC4)nc3-c3ccccc3)c2c1`: the growth in the assay on SK-MEL-2 melanoma is 93.7%; in the assay with EKVX NSCLC, 90.4%; in the assay with SN12C renal, 50.2%; in the assay with UO-31 renal it was 58%; in the assay with TK-10 renal it was 161%; in the assay with ACHN renal, 84.3%. Moreover, the growth in the assay with A498 renal was 109%; in the assay with CCRF-CEM leukemia, 104%; with MOLT-4 leukemia it was 97.3%.
For `Brc1ccc2c(c1)c(-c1nc(-c3c[nH]c4ncccc34)cs1)cn2CCCN1CCCCC1`, the growth is 36.8% in the assay on SK-MEL-2 melanoma; 50.1% in the assay on EKVX NSCLC; 25.3% in the assay on SN12C renal; -52% (active) in the assay on UO-31 renal; 76.2% with TK-10 renal; -23.7% (active) in the assay on ACHN renal. The growth is 77% in the assay on A498 renal, -35.5% (active) in the assay on CCRF-CEM leukemia and -44.6% (active) in the assay with MOLT-4 leukemia.
Take `COc1ccc(NC(=S)N/N=C/c2ccccc2SSCCC(=O)OC[C@H]2O[C@H](O)[C@H](O)[C@@H](O)[C@@H]2O)cc1`: the growth was 78.9% in the assay on SK-MEL-2 melanoma; 72.9% in the assay on EKVX NSCLC; 81.2% with SN12C renal; 81.4% with UO-31 renal; 136% with TK-10 renal; 101% in the assay on ACHN renal. The growth with A498 renal is 93.4%; in the assay on CCRF-CEM leukemia it was 92.4%; with MOLT-4 leukemia, 65.4%.
Take `NCCn1cc(-c2nc(-c3c[nH]c4ncccc34)cs2)c2cc(Br)ccc21`: the growth was 101% in the assay on SK-MEL-2 melanoma; 64% with EKVX NSCLC; 78% with SN12C renal; 62.2% in the assay on UO-31 renal; 149% in the assay on TK-10 renal; 76.4% with ACHN renal. Also, the growth in the assay with A498 renal is 93.6%; in the assay on CCRF-CEM leukemia, 60%; with MOLT-4 leukemia, 41.8%.
